The whole screen tested about 300,000 compounds, of which about 1,700 (0.57%) were called active. Another 2% or so got no clear call; they are omitted. This is one part of a sample in which actives are shown more often than they occur. Unmarked numbers belong to inactive results.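 Rule for the calls: active = growth inhibition above about 58% in most replicates (limit read from the data, passing the limit was not always enough); inconclusive = exactly half the replicates above a set limit; inactive = most replicates below a set limit.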

This assay can be described thus: Candida growth reduction under fluconazole – CaCi-2 strain, Alamar Blue fluorescence, primary screen (AID 1979).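 Note: all wells also contain fluconazole at 8 µg/ml as a sub-toxic cotreatment; 0% = median of DMSO wells and 100% = median of geldanamycin control wells.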 The note with it: C. albicans CaCi-2 (fluconazole-resistant clinical isolate) + fluconazole, 48 h, stronger effect = higher value, concentration not given here.
`CC1=CC(=Cc2sc3ccccc3[n+]2C)C=C(C)O1`: the growth inhibition was 103% (active).

With `C/C(=N/O)c1ccc2ccc3ccccc3c2c1`, the growth inhibition was -4.17%.

For the molecule `Cc1cc2ccccn2c1C(C[N+](=O)[O-])c1c(F)cccc1Cl` (stereo not given), the growth inhibition was 88.5% (active).

With `COc1ccccc1NC(=O)N1C[C@@H]2C[C@@H](C1)c1cccc(=O)n1C2`, the growth inhibition was 7.25%.

Consider `Cc1cccc(-n2c(O)c(C=NC34CN5CN(CN(C5)C3)C4)c(=O)[nH]c2=O)c1`, for which the growth inhibition was -4%.

Turning to `CC1=C(C(=O)Nc2ccccc2)SCCO1`, the growth inhibition was 0.0228%.

Consider `O=C(Cc1ccccc1)N1CCN(C2CCCCCC2)CC1`, for which the growth inhibition was -12%.

Take `COc1ccccc1C1=NCc2nnc(CSC)n2-c2ccc(Cl)cc21`: the growth inhibition was 2.88%.

Regarding `CC(C)(C)c1ccc(OC(=O)N2CCCCC2)cc1`, the growth inhibition is 11.1%.

Regarding `Cc1cccc(-n2c(O)c(C=Nc3ccccc3N)c(=O)[nH]c2=O)c1`, the growth inhibition was 103% (active).

For `Cc1cccc(-n2c(O)c(/C=N/N3CCOCC3)c(=O)[nH]c2=S)c1`, the growth inhibition was 12.2%.

With `C=CCN1C(=O)NC(=O)/C(=C/c2ccc(OCC(=O)Nc3ccc(C)cc3)cc2)C1=O`, the growth inhibition is -16.2%.

Take `COc1ccc(S(=O)(=O)NCc2ccc(C(=O)N3CCC4(CC3)OCCO4)cc2)cc1`: the growth inhibition was -9.32%.

With `CNCC(O)c1cc(F)c(OCc2ccccc2)c(OCc2ccccc2)c1F` (stereo not given), the growth inhibition is -32.5%.

In the case of `Cc1nn(-c2ccccc2)c(C)c1NC(=O)COC(=O)Cc1ccccc1`, the growth inhibition is -2.49%.

The values above are taken from PubChem BioAssay AID1979 (Broad Institute, 2009).
